In the library only some 2.3% were active in any assay of this set; here they are far more common.
MEKK2wt PB1 HTS – raises or lowers MEK5 binding to wildtype human MEKK2 PB1 domain. binding response (% of control), % at 10 µM. actives 1.1% (n = 290,000). bead flow cytometry, Alexa488-MEK5 binding to MEKK2 WT; actives lie on both sides; in the data active means binding response below about 67% or above about 130%
MEKK2mut PB1 HTS – signal of MEK5 binding to mutant human MEKK2 PB1 domain. bead flow cytometry, Alexa488-MEK5 binding to MEKK2 mutant. percent response, % at 10 µM. actives 0.35% (n = 290,000); in the data active means percent response above about 24%, passing the limit was not always enough
UBC13 inh – blocks human UBC13 polyubiquitin chain formation; P61088; TR-FRET; inhibition, % at 20 µM; actives 0.47% (n = 330,000); AID 485273; in the data active means inhibition above about 45%, passing the limit was not always enough
MEKK3 PB1 HTS – raises or lowers MEK5 binding to the human MEKK3 PB1 domain | AID 1529 | binding response (% of control), % at 10 µM | Q99759 | bead-based flow cytometry, Alexa488-MEK5 binding to MEKK3; actives lie on both sides; 0 = blocked by unlabeled MEK5, 100 = vehicle | actives 1.4% (n = 290,000);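 active means binding response more than 3 SD above or below the average of its plate-row segment, actives on both sides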;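 further: Alexa488 bead fluorescence after subtracting the streptavidin-only scavenger bead signal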
Target sequence (Q99759 whole entry, looked up, the tested form may be a part): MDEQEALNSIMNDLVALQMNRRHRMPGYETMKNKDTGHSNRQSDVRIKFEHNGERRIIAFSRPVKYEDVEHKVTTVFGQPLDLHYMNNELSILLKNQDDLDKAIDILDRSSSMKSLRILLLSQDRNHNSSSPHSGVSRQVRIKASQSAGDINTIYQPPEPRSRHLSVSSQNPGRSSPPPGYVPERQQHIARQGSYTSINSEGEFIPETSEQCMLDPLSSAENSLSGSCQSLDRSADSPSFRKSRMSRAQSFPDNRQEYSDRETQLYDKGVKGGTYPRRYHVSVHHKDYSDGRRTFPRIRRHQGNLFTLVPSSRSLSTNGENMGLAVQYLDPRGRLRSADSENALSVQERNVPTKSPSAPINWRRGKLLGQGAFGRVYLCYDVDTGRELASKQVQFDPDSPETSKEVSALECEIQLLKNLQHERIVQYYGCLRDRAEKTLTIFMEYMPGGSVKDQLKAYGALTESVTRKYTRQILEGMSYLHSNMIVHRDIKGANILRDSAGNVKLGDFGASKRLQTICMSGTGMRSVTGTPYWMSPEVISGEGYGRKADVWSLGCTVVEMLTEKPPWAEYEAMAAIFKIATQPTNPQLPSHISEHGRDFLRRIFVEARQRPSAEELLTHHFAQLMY
MEKK2wt confirm – raises or lowers MEK5 binding to wildtype human MEKK2, retest; shares compounds with MEKK3 PB1 HTS; bead flow cytometry, Alexa488-MEK5 binding to MEKK2 WT; actives lie on both sides; binding response (% of control), % at 10 µM; actives 2.4% (n = 5,900); AID 1892; in the data active means binding response below about 16% or above about 210%; inactive means in between
MEKK2mut confirm – signal of MEK5 binding to mutant human MEKK2, retest; shares compounds with MEKK3 PB1 HTS; bead flow cytometry, Alexa488-MEK5 binding to MEKK2 mutant; percent response, % at 10 µM; actives 2% (n = 5,900); in the data active means percent response mostly above about 71%, no sharp cut-off; inactive means mostly below about 38%;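 further: higher means compound restores mutant binding toward wildtype level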
MEKK3-MEK5 inh – MEKK3-MEK5 PB1 inhibition, single concentration confirmation; actives 1.8% (n = 5,900); bead flow cytometry, Alexa488-MEK5 binding to MEKK3; stronger effect = lower value; shares compounds with MEKK3 PB1 HTS; binding response (% of control), % at 10 µM;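 active means binding response below 72% of control, or above a set upper limit, though filed actives all read lower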;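 further: 100% = DMSO only wells and 0% = binding blocked by excess unlabeled MEK5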
Casp3 counter – caspase-3 inhibition (UBC13 counter-screen); Recombinant caspase-3, Caspase-Glo 3/7 luminescence, 60 min; inhibition, % at 20 µM; actives 4% (n = 1,400); shares compounds with UBC13 inh;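 active means mean inhibition across replicates above about 26%, limit read from the data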;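 further: plate controls were DMSO with caspase-3 for no effect and DMSO wells lacking enzyme for full effect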
UBC13 confirm – human UBC13 polyubiquitin inhibition, confirmed. shares compounds with UBC13 inh. UBC13 polyubiquitination, TR-FRET, biochemical. inhibition, % at 10 µM. actives 68% (n = 1,400). AID 488859; in the data active means inhibition above about 45%
* = called active by the depositor; / = not tested or not shown; [ ] = remark or other dose.

SMILES | MEKK2wt PB1 HTS | MEKK2mut PB1 HTS | UBC13 inh | MEKK3 PB1 HTS | MEKK2wt confirm | MEKK2mut confirm | MEKK3-MEK5 inh | Casp3 counter | UBC13 confirm
Cc1cc(C)n(CCNc2nc3nonc3nc2N2CCCCC2)n1 | 89 | -11 | -6 | 88 | / | / | / | / | /
CCOC(=O)c1nn(-c2ccccc2)c(=O)cc1OCC(=O)Nc1cc(C)ccc1C | / | / | 1 | / | / | / | / | / | /
CCCC(=O)NC(=S)Nc1cccc(NC(=O)c2ccccc2)c1 | 100 | 6 | 1 | 117 | / | / | / | / | /
COC(=O)c1c(NC(=S)NN2CCN(C)CC2)sc2c1CCC(C)C2 (centres undefined) | 163* | 26 | 62* | 112 | 143 | 13 | 106 | 4 | 91*
Cc1cc(C)cc(OCCCCCNCCO)c1 | 105 | 8 | 7 | 103 | / | / | / | / | /
Cc1ccc(C(=O)NCCN2C3=NC[C@H](C(C)C)N3C[C@H]2Cc2ccc(O)cc2)cc1Br | 145* | 34 | 50* | 105 | 100 | -6 | 82 | 0 | 23
Cc1ccc(-c2csc(NC(=O)C[n+]3cc(-c4ccc(C)cc4)n4c3CCC4)n2)cc1 | 141* | 3 | 60* | 104 | 207* | 63 | 109 | 1 | 70*
N#Cc1c(Nc2cccc(F)c2)sc2c(O)cc(=O)[nH]c12 | 95 | -2 | -17 | 105 | / | / | / | / | /
C=C(C)C(=O)OCC(O)COc1ccc(C(C)(C)c2ccc(OCC(O)COC(=O)C(=C)C)cc2)cc1 (centres undefined) | / | / | -6 | / | / | / | / | / | /
CN(C)CCCNc1nc2sc3c(c2c(=O)n1CCc1ccccc1)CCCCC3 | 183* | 49 | 49* | 111 | 166 | 45 | 108 | -1 | 73*
COc1ccc(OCc2nc3c4cc(OC)c(OC)cc4nc(=S)n3[nH]2)cc1 | 106 | 1 | 59* | 128* | 105 | 4 | 105 | 4 | 44
COc1ccc2c(c1)C=C([C@@H]1C[C@H]3CN(c4ccccc4)C(=O)[C@]34CCCN14)CO2 | 90 | -7 | 6 | 99 | / | / | / | / | /
O=C1c2cc(Cl)ccc2OC2(CCNCC2)C12CC(c1ccc(Cl)cc1)=NO2 (centres undefined) | 162* | 20 | 48* | 115 | 133 | 15 | 103 | 3 | 41
Cc1c(C)n(C)c2ccc(C(=O)NCCc3ccco3)cc12 | 96 | -1 | 3 | 99 | / | / | / | / | /
CCN1CCN(Cc2ccc(NC(=O)c3ccc(C)c(NC(=O)c4c[nH]c5cc(C(F)(F)F)ccc5c4=O)c3)cc2C(F)(F)F)CC1 | 199* | 83* | 108* | 115 | 224* | 131* | 93 | -5 | 100*
OC(CNCC1CCCO1)Cn1c2ccc(Cl)cc2c2cc(Cl)ccc21 (centres undefined) | 187* | 34 | 49* | 104 | 170 | 49 | 113 | -3 | 89*
Cc1ccc(CSc2nnc(NC(=O)C3=COCCO3)s2)cc1 | / | / | 1 | / | / | / | / | / | /
COc1ccc(CCNC(=O)C2CC(=O)N(c3ccc(C)cc3)C2)cc1OC (centres undefined) | 105 | 3 | -3 | 102 | / | / | / | / | /
NC(=O)Cn1c(=O)n(CCCC(=O)NC2CCN(Cc3ccccc3)CC2)c(=O)c2ccccc21 | 90 | -8 | 33 | 84 | / | / | / | / | /
O=C(CCC1CCCCC1)NCCN1C2=NC[C@H](Cc3ccccc3)N2C[C@H]1Cc1ccc(O)cc1 | 163* | 37 | 65* | 106 | 172 | 89* | 99 | 2 | 60*
